Potency, activity change, negative = inhibition and activity, negative = inhibition data for 17 compounds are collected here from PubChem BioAssay (NCATS).

Experiment [1] has as its target Lysosomal acid glucosylceramidase (Homo sapiens) (UniProt P04062). The experiment can be described thus: Glucocerebrosidase-p2 (AID 348; in the data active = potency below about 10 µM; also: potency is read from the fitted curve at half-maximal effect). The following applies: purified GBA, blue fluorogenic substrate, 40 min. Put shortly: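 Normal human glucocerebrosidase (0.2 nM) with blue fluorogenic substrate (80 uM final) in citrate/phosphate pH 5.9 with 10mM sodium taurocholate, 0.01% tween-20; 40 min RT, NaOH/glycine stop; fluorescence Ex 365/Em 440; AC50 from a titration from 0.6 nM upwards.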

Experiment [2] in a line: AP1 Signaling Pathway (AID 357).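 Also: ME-180 reporter cells stimulated with EGF at its EC50 level; % is scaled to controls: 0 for no effect and ±100 for the full control effect.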 The conditions noted are these: ME-180 AP-1-bla reporter, EGF-induced, beta-lactamase ratio, 5 h; at 7.69 µM (top of the series) unless noted. Put shortly: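 A ratiometric CCF4 readout (405 nm excitation; 460 and 530 nm emission) quantified AP-1-driven beta-lactamase in ME-180 cells after 5 h with compound and EC50 EGF; AC50 values were derived for activators and inhibitors.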

Experiment [3] addresses Cytochrome P450 1A2 (Homo sapiens) (UniProt P05177). The experiment is described as follows: p450-cyp1a2 (AID 410; calls by dose curve; also: potency is read from the fitted curve at half-maximal effect;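 as to activity change, negative = inhibition: -100% = full effect of reference inhibitor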). Summed up:
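Read-out is luminescence from luciferin produced by CYP1A2 demethylation of Luciferin-ME (100uM, at Km). Detection reagent stopped the 60 min NADPH-dependent reaction; signals were normalized to 57 uM furafylline.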

The nature of experiment [4]: NFAT Signaling Pathway (AID 444).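 Also: carbachol stimulus at about its EC50 of 1 µM final; % is scaled to controls: 0 for no effect and ±100 for the full control effect.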 The conditions noted are these: Jurkat NFAT-bla M1, carbachol, beta-lactamase ratio, 5 h; at 7.69 µM (top of the series) unless noted. Put shortly: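 Jurkat cells with NFAT-driven β-lactamase reporter and co-expressed M1 receptor, stimulated with carbachol (final 1 uM, ~EC50), compound titration, 5 h at 37 °C. CCF4 loaded 1 h at RT; 460/530 nm ratio gave %activity and AC50.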

The nature of experiment [5]: Stat Signaling Pathway (AID 446).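 Also: ME-180 cervical cancer cells given 40 pM IL-6 alongside compound; SIE-controlled beta-lactamase reporter measured as 460/530 nm FRET emission ratio; % is scaled to controls: 0 for no effect and ±100 for the full control effect.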 The conditions noted are these: ME-180 (cervical carcinoma) SIE beta-lactamase reporter, IL-6 stimulated, 5 h; at 7.69 µM (top of the series) unless noted. Summed up:
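Compound effects on IL-6-induced STAT reporter activity were measured in ME-180 cells. After overnight culture, cells were co-treated with 40 pM IL-6 for 5 hrs before beta-lactamase substrate loading at room temperature.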

In experiment [6] the target is Glucocorticoid receptor (Homo sapiens) (UniProt P04150). The experiment can be described thus: GR-GFP Redistribution (AID 450;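 active = compounds whose dose series gives a full or clear partial fitted curve of increased nuclear translocation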; also: potency is read from the fitted curve at half-maximal effect). The following applies: U2OS GR-GFP nuclear translocation, laser cytometry, 2 h.
Glucocorticoid receptor (Homo sapiens), sequence (P04150 whole entry, looked up, the tested form may be a part): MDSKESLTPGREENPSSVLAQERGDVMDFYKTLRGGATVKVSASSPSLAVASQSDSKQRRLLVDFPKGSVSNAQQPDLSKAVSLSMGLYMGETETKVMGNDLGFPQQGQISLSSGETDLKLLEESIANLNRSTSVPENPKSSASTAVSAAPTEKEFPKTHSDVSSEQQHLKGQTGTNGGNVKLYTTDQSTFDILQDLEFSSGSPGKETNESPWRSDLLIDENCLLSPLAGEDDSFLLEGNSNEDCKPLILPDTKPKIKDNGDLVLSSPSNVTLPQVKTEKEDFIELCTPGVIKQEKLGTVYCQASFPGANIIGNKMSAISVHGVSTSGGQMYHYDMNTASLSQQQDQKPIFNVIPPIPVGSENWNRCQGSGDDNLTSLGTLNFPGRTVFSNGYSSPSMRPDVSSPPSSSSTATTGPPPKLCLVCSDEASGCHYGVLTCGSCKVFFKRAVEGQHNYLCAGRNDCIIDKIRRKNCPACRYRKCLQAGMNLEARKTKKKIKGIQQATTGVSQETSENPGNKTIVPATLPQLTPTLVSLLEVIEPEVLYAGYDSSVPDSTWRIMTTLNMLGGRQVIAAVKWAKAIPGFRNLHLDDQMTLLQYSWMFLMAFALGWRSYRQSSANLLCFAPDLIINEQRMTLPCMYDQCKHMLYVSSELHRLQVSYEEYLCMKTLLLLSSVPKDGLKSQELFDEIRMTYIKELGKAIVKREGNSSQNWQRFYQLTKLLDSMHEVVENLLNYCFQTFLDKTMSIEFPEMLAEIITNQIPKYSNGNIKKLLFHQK
Experiment [7] shares this target. The experiment is described as follows: GR-EFC Redistribution (AID 451; calls by dose curve; also: potency is read from the fitted curve at half-maximal effect). The following applies: CHO-K1 GR-EFC translocation, beta-gal luminescence, 2 h. Put shortly: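 CHO-K1 cells expressing nuclear EA and GR-ED fragments of b-gal; compounds titrated up to 46 uM final, 2 h at 37 C. GR nuclear translocation read as complemented b-gal luminescence after 1 h RT detection.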

Experiment [8] concerns the target Mitogen-activated protein kinase 10 (Mus musculus) (UniProt Q61831). The experiment is described as follows: JNK3 AlphaScreen Assay (AID 530).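 Also: kinase came from lysate of stimulated human HepG2 cells; signal reports phosphorylation of biotinylated GST-cJun 1-79 at Ser73 with 10 µM ATP; % is scaled to controls: 0 for no effect and ±100 for the full control effect.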 Put shortly:
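HepG2 lysate (IL-1b/TNFa pre-activated) + biotin-GST-cJun 1-79 + anti-pSer73 cJun; cpd titration, 15 min RT; ATP 10 uM start; Tris pH 7.6, MgCl2, DTT, vanadate; beads in EDTA buffer; AlphaScreen.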
A general note: Alpha assays give light when donor and acceptor beads are brought close together.

The target of experiment [9] is 3',5'-cyclic-AMP phosphodiesterase 4B (Homo sapiens) (UniProt Q07343). The experiment is described as follows: qHTS Assay for Inhibitors of PDE-IV (AID 607; active = well fitted activation curve with a large enough effect in the main read-out, with a control signal flat, not every such curve was filed as active; also: % of control where 0% means no effect). Summed up:
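ACTOne HEK293 cells carry a modified cAMP-gated CNG channel and express endogenous PDE4; plated 1000 cells/well, compounds up to 22.9 uM final. Membrane-potential dye fluorescence (ex 535/em 590) was read; parental cells received 10 uM forskolin + 100 uM RO 20-1724.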

Unmarked numbers belong to inactive results. Records with an inconclusive call do not appear. Active and inactive are the calls of the source. Unless noted, calls follow the shape of the dose curve; as a rule, active = well fitted curve in either direction with a large enough effect (not every such curve was filed as active); inconclusive = small, poorly fitted or top-dose-only effect, or another doubt; inactive = flat fitted curve, though single readings scatter.

Cytochrome P450 1A2 (Homo sapiens), sequence (P05177 whole entry, looked up): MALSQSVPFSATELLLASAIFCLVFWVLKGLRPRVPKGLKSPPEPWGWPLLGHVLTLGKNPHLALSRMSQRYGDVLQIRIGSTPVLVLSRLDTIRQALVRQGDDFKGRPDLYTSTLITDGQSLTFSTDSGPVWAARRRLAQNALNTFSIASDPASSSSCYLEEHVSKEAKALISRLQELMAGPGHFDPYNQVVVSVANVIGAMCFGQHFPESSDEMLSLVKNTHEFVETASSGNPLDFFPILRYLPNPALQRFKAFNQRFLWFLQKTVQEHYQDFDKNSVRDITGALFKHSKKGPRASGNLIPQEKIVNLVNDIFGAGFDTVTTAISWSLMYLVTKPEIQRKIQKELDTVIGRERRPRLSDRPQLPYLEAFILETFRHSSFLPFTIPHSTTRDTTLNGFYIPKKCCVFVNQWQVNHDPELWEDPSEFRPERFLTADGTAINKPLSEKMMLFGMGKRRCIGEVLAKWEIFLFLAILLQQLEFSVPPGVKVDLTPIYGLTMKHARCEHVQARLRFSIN
Lysosomal acid glucosylceramidase (Homo sapiens), sequence (P04062 whole entry, looked up): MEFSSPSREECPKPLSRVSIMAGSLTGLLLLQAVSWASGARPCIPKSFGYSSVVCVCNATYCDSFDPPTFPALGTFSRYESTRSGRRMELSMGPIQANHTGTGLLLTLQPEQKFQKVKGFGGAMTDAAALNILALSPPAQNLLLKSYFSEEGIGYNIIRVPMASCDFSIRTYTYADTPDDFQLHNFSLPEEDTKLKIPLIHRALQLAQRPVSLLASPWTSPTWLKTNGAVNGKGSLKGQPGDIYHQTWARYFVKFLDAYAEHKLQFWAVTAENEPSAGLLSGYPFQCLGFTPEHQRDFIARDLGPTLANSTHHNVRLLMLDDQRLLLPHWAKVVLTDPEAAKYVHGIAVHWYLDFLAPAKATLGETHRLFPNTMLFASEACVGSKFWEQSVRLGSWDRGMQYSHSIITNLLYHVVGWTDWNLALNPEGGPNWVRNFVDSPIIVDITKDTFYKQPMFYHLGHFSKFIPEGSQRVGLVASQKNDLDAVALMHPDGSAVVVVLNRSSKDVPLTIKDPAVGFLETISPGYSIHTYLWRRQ
3',5'-cyclic-AMP phosphodiesterase 4B (Homo sapiens), sequence (Q07343 whole entry, looked up): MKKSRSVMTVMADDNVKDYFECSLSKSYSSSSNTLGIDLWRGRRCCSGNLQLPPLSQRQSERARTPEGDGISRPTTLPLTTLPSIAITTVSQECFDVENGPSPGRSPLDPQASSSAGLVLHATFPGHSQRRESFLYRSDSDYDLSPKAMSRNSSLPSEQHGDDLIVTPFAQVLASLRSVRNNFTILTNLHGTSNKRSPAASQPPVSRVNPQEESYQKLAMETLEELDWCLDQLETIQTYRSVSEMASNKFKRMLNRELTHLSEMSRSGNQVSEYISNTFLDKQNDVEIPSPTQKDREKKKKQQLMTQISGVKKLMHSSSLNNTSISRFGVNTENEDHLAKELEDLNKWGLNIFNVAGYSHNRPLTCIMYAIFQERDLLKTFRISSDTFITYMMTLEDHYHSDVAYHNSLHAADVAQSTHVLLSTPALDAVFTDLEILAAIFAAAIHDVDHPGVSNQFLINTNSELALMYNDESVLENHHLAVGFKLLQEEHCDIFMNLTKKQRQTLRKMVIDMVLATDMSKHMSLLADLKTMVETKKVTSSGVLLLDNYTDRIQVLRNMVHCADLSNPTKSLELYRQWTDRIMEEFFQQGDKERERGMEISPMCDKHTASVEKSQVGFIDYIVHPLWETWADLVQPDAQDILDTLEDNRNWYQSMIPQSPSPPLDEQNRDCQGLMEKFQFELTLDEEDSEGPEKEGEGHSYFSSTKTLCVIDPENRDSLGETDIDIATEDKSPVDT

Consider `Cn1c(=S)c2[nH]c(SCCN3CCCC3)nc2n(C)c1=O`, for which the Potency was over 11.4 µM in experiment [1], over 46 µM in experiment [6] and over 9.22 µM in [7]. Also, the activity change, negative = inhibition in [2] was -5.98%; in [3], -29.7% [at 2.29 µM]; in experiment [4] it was 11.4%. In addition, the activity, negative = inhibition in [5] was -0.274%. Moreover, the Potency entry in [8] and in [9] was “inactive” throughout.
With `NCc1nnn(Cc2ccccc2)c1N`, the Potency is over 11.4 µM in experiment [1], over 46 µM in experiment [6] and over 9.22 µM in experiment [7]. In addition, the values for the activity change, negative = inhibition in experiment [2] and in experiment [4] were 2.56% and 19.4%, respectively. Moreover, the Potency entry in experiment [3], in experiment [8] and in experiment [9] was “inactive” each time. Besides, in experiment [5], the activity, negative = inhibition is -5.08%.
Consider `NC(N)=N/N=C\c1ccc(C2CCNCC2)cc1`, for which the Potency in experiment [1] was over 11.4 µM; in experiment [6], over 46 µM; in experiment [7], over 9.22 µM. The activity change, negative = inhibition in [2] is 7.39%; in [3] it was -12% [at 2.29 µM]; in [4] it was -11.8%. The activity, negative = inhibition in experiment [5] was 0.317%. Further, the Potency entry in experiment [8] and in experiment [9] was “inactive” throughout.
As to `O=C(O)c1ccccc1-c1ccccc1C(=O)Nc1ccc2c(c1)Cc1ccccc1-2`, the Potency in [1] was over 11.4 µM; in experiment [6], over 46 µM; in [7], over 9.22 µM. The activity change, negative = inhibition in experiment [2] was 6.9%; in [3], -7.1% [at 2.29 µM]; in experiment [4], -20.4%. Further, the activity, negative = inhibition in [5] was -24.1%. The Potency entry in experiment [8] and in [9] was “inactive” each time.
Turning to `C[C@@H](CSC(=N)N)C(N)=O`, the Potency in [1] was over 11.4 µM; in experiment [6] it was over 46 µM; in experiment [7], over 9.22 µM. The figures for the activity change, negative = inhibition in [2], in experiment [3] and in experiment [4] were -3.05%, -6.6% [at 2.29 µM] and 13.8%, respectively. For the same compound, the activity, negative = inhibition in experiment [5] was 9.57%. Further, the Potency result in [8] and in experiment [9] was “inactive” throughout.
Turning to `NS(=O)(=O)c1ccc(N=Nc2ccc[nH]c2=O)cc1`, the Potency was 3.95 µM (active) in experiment [1], 0.501 µM (active) in experiment [3], over 46 µM in [6] and over 9.22 µM in experiment [7]. Further, the activity change, negative = inhibition is -1.61% in experiment [2] and -25.2% in experiment [4]. The activity, negative = inhibition in [5] was -6.14%. Also, the Potency entry in experiment [8] and in experiment [9] was “inactive” throughout.
Regarding `Cc1nc(CN2CCCCC2)c(O)c(=O)[nH]1`, the Potency in experiment [1] is over 11.4 µM; in [6], over 46 µM; in experiment [7], over 9.22 µM. Further, the activity change, negative = inhibition was -7.91% in experiment [2] and 12.6% in [4]. Besides, the Potency result in [3], in experiment [8] and in experiment [9] was “inactive” in each case. Besides, the activity, negative = inhibition in [5] was -9.62%.
For the compound `Cc1cc2ccc(OC(=O)c3ccc(N=C(N)N)cc3)cc2oc1=O`, the Potency in [1] was over 11.4 µM; in experiment [3], 2.51 µM (active); in experiment [6] it was over 46 µM; in experiment [7] it was over 9.22 µM. Also, the activity change, negative = inhibition was 5.35% in experiment [2] and -22.4% in [4]. The activity, negative = inhibition in experiment [5] was -1.77%. The Potency result in experiment [8] and in experiment [9] was “inactive” in each case.
Regarding `O=C(O)c1cc(C(=O)O)nc(C(=O)O)c1`, the Potency was over 11.4 µM in experiment [1], over 46 µM in [6] and over 9.22 µM in experiment [7]. Further, the activity change, negative = inhibition was 7.15% in experiment [2] and 0.674% in [4]. Besides, the Potency entry in experiment [3], in experiment [8] and in experiment [9] was “inactive” throughout. Also, the activity, negative = inhibition in experiment [5] is 3.63%.
`Nc1ccc(C(=O)C[C@H](N)C(=O)O)cc1O`: the Potency is over 11.4 µM in experiment [1], over 46 µM in experiment [6] and over 9.22 µM in [7]. Moreover, the activity change, negative = inhibition in experiment [2] is 8.27%; in experiment [4], -4.19%. The Potency entry in [3], in experiment [8] and in [9] was “inactive” each time. Also, the activity, negative = inhibition in [5] was 6.37%.
`O=C(O)CNCCc1ccccc1`: the Potency is over 11.4 µM in [1], over 46 µM in experiment [6] and over 9.22 µM in [7]. The activity change, negative = inhibition is 7.75% in experiment [2] and -3.02% in experiment [4]. Besides, the Potency result in experiment [3], in [8] and in experiment [9] was “inactive” throughout. Further, the activity, negative = inhibition in experiment [5] was 4.05%.
Take `N[C@@H](CSCc1ccc(I)cc1)C(=O)O`: the Potency is over 11.4 µM in experiment [1], over 46 µM in [6] and over 9.22 µM in experiment [7]. In addition, the activity change, negative = inhibition in [2] is -1.51%; in experiment [3], -12% [at 2.29 µM]; in experiment [4], 0.82%. For the same compound, the activity, negative = inhibition in [5] was 10.1%. The Potency entry in [8] and in [9] was “inactive” each time.
For `O=C(O)c1ccc(Nc2ccnc3cc(Cl)ccc23)cc1O`, the Potency is over 11.4 µM in experiment [1], 3.98 µM (active) in experiment [3], over 46 µM in [6] and over 9.22 µM in [7]. Further, the activity change, negative = inhibition in experiment [2] is -7.31%; in experiment [4], 11.5%. Besides, in experiment [5], the activity, negative = inhibition is -9.48%. In addition, the Potency entry in experiment [8] and in [9] was “inactive” in each case.
Regarding `c1ccc([C@H](CCN2CCCC2)c2ccccn2)cc1`, the Potency in experiment [1] is over 11.4 µM; in experiment [6], over 46 µM; in [7] it was over 9.22 µM. The activity change, negative = inhibition in experiment [2] is -0.626%; in [4] it was -26.3%. Moreover, the Potency entry in experiment [3], in experiment [8] and in [9] was “inactive” throughout. Moreover, the activity, negative = inhibition in [5] was 0.606%.
For the compound `O=[N+]([O-])c1ccc2ncccc2c1CCc1c([N+](=O)[O-])ccc2ncccc12`, the Potency in experiment [1] is over 11.4 µM; in experiment [3], 3.16 µM (active); in experiment [6], over 46 µM; in [7], over 9.22 µM. The values for the activity change, negative = inhibition in experiment [2] and in experiment [4] were 1.48% and 17.8%, respectively. Besides, the activity, negative = inhibition in experiment [5] was 5.88%. The Potency result in experiment [8] and in experiment [9] was “inactive” in each case.
`COC(=O)[C@@H]1[C@@H]2C[C@H]3c4[nH]c5ccccc5c4CCN3C[C@@H]2CC[C@@H]1OS(=O)(=O)O`: the results for the Potency in [1], in experiment [6] and in experiment [7] were over 11.4 µM, over 46 µM and over 9.22 µM, respectively. Besides, the activity change, negative = inhibition in experiment [2] was 1.46%; in [3] it was -10.3% [at 2.29 µM]; in experiment [4], 3.3%. For the same compound, in experiment [5], the activity, negative = inhibition was 12.7%. Further, the Potency entry in [8] and in [9] was “inactive” each time.
With `Cc1ccc(S(=O)(=O)NC(=O)Nc2ncn[nH]2)cc1`, the Potency is over 11.4 µM in [1], over 46 µM in experiment [6] and over 9.22 µM in experiment [7]. Moreover, the activity change, negative = inhibition in experiment [2] was 3.19%; in experiment [3], -21.5% [at 2.29 µM]; in experiment [4], 13%. Further, the activity, negative = inhibition in experiment [5] was 0.243%. Besides, the Potency entry in experiment [8] and in experiment [9] was “inactive” each time.
